Measurements taken from ChEMBL document CHEMBL4513146, “CO-ADD screening of Karazin Kharkiv National University (Ukraine) compounds”.
Results with a measured potency or affinity are listed apart.

Assays:
Klebsiella pneumoniae = details: Concentration 32 ug.mL-1;; ASSAY_TEST Inhibition of Bacterial Growth; detection method Absorption (OD600); MEDIA CAMHB; plate type 384well; NBS; CORNING #3640; time 18 hr
Candida albicans = details: Concentration 32 ug.mL-1; ASSAY_TEST Inhibition of Fungal Growth; detection method Absorption (OD530)
Cryptococcus neoformans = details: Concentration 32 ug.mL-1; ASSAY_TEST Inhibition of Fungal Growth; detection method Resazurin; Absorption (OD600-OD570); plate type 384well; NBS; CORNING #3640

| Structure (SMILES) | Inhibition (Klebsiella pneumoniae) [%] | Inhibition (Candida albicans) [%] | Inhibition (Cryptococcus neoformans) [%] |
| --- | --- | --- | --- |
| COc1ccc(NC(=O)Cn2nc3c(Sc4ccccc4)nccn3c2=O)cc1 | 7.48 | 1.47 | -16 |
| O=C(CCc1nnc2c(N3CCCCC3)nc3ccccc3n12)NCc1ccccc1F | 14.62 | 1.76 | -9.32 |
| Cc1cc(C)c(NC(=O)Cn2nc3c(Sc4cccc(F)c4)nccn3c2=O)c(C)c1 | 9.01 | 0.95 | -7.48 |
| CC(C)(C)NC(=O)Cn1nc2n(Cc3ccco3)c(=O)c3sccc3n2c1=O | 9.07 | 1.61 | -14.16 |
| CCOc1ccccc1NC(=O)Cn1nc2c3c4c(sc3ncn2c1=O)CCCC4 | 2.08 | 2.9 | -12.75 |
| CN(C)c1nc2ccccc2n2c(=O)n(CC(=O)Nc3ccc4c(c3)OCO4)nc12 | 0.98 | -0.89 | -12.71 |
| O=c1c2sccc2n2c(=O)n(Cc3cccc(F)c3)nc2n1Cc1cccs1 | -6.06 | 36.13 | -19.84 |
| COc1ccc(NC(=O)Cn2nc3ccc(Sc4ccccc4)nn3c2=O)cc1 | 3.54 | 3.37 | -9.77 |
| COc1cccc(CNC(=O)CSc2nnc3c(=O)n(-c4ccc(C)c(C)c4)ccn23)c1OC | 8.73 | 0.37 | -5.22 |
| C=Cc1ccc(CSc2nnc3c(=O)n(-c4ccc(Br)cc4)ccn23)cc1 | 3.16 | 0.16 | -7.54 |
| CCOC(=O)c1ccc(NC(=O)Cn2nc3ccc(SCc4ccc(Cl)cc4)nn3c2=O)cc1 | 5.68 | 34.69 | -19.64 |
| CSc1cccc(NC(=O)Cn2nc3c4c5c(sc4ncn3c2=O)CCCC5)c1 | -0.84 | 7.75 | -24.58 |
| CCOC(=O)c1cccc(NC(=O)Cn2nc3c4cc(-c5ccc(C)c(C)c5)nn4ccn3c2=O)c1 | -4.81 | 21.87 | -17.02 |
| CCCn1c(=O)c2sccc2n2c(=O)n(CC(=O)c3cccc(OC)c3)nc12 | 7.12 | 6.53 | -27.27 |
| COc1cc(NC(=O)C(C)Sc2nnc3c(=O)n(-c4ccccc4OC)ccn23)cc(OC)c1 (centres undefined) | 11.13 | 1.4 | -7.6 |
| COc1ccc(N(Cc2cccc(Cl)c2)S(=O)(=O)c2ccc3nnc(C)n3c2)cc1 | 12.69 | 5 | -5.62 |
| Cc1ccc(C)c(NC(=O)Cn2nc3cc(C)nc(Nc4ccc(F)cc4)n3c2=O)c1 | 5.73 | 2.17 | -16.31 |
| COc1ccc(NC(=O)CSc2nc3ccccc3n3c(C(C)C)nnc23)cc1Cl | 5.17 | 1.87 | -6.36 |
| CCOC(=O)c1ccc(NC(=O)Cn2nc3c4cc(-c5ccc(C)cc5)nn4ccn3c2=O)cc1 | -1.86 | 7.19 | -28.56 |
| Cc1ccc(C)c(Cn2nc3ccc(-c4ccc(C)c(C)c4)nn3c2=O)c1 | 12.73 | 1.53 | -14.79 |
| CCOc1ccc(-n2ccn3c(SCC(=O)c4c(C)[nH]c5ccccc45)nnc3c2=O)cc1 | 3.78 | 2.22 | -13.8 |
| COc1ccc(NC(=O)Cn2nc3ccc(-c4ccc(Cl)cc4)nn3c2=O)cc1OC | 8.45 | -2.47 | -11.98 |
| O=C(CSc1nc2ccccc2n2cnnc12)Nc1ccc2c(c1)OCO2 | 0.58 | 2.55 | -24.91 |
| COc1cc(NC(=O)Cn2nc3c4c5c(sc4ncn3c2=O)CCCC5)cc(OC)c1OC | 9 | 0.11 | -14.64 |
| O=C(CSc1nnc2c(=O)n(-c3ccccc3)ccn12)c1ccc(F)cc1 | 11 | 4.07 | -7.83 |
| COc1ccc(CNC(=O)Cn2nc3c(Oc4ccccc4C)nccn3c2=O)cc1 | 7.26 | -2.47 | -8.82 |
| CCOc1ccc(NC(=O)Cn2nc3ccc(-c4ccc(C)c(C)c4)nn3c2=O)cc1 | 4.27 | 1.39 | -10.52 |
| Cc1ccccc1Nc1cc(C)n2c(=O)n(CCc3ccccc3)nc2n1 | 8.17 | 2.84 | -4.15 |
